Data on 16 compounds can be found in ChEMBL document CHEMBL1961873, “Compounds: GSK PKIS; Assays: Nanosyn kinase panel” (2012).

For assay [1], the target named is MAP/microtubule affinity-regulating kinase 3 (Homo sapiens) (UniProt P27448). As to conditions: at 1 µM.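 Also: reported values are averaged percent inhibition of MARK3.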
The target in assay [2] is T1, MAP/microtubule affinity-regulating kinase 4 (Homo sapiens) (UniProt Q96L34).
T1 sequence (whole entry): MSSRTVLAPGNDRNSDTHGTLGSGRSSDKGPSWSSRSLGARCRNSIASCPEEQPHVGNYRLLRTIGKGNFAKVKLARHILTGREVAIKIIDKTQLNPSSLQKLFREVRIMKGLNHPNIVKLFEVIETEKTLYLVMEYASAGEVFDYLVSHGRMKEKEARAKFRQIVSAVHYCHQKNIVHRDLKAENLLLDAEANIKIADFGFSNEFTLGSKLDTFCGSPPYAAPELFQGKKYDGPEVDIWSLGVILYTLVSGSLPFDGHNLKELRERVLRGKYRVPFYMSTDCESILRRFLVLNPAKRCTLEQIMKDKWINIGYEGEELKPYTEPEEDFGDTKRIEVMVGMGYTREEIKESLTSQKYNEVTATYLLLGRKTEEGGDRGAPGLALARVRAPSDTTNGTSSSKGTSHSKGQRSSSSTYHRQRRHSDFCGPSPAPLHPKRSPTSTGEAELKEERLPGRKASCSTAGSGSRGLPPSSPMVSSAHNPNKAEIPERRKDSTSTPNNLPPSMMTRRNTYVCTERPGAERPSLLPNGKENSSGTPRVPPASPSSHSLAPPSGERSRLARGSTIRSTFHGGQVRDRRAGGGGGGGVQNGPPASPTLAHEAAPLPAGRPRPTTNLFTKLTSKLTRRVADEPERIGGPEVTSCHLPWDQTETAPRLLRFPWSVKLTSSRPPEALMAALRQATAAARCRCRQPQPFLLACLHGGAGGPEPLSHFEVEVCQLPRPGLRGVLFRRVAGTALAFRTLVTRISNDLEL
As to conditions: at 0.1 µM.

Assay [3] concerns the target T1, MAP/microtubule affinity-regulating kinase 4 (Homo sapiens). As to conditions: at 1 µM.
In assay [4] the target is Maternal embryonic leucine zipper kinase (Homo sapiens) (UniProt Q14680). The note with it: at 0.1 µM.
The target is the same in assay [5]. As to conditions: at 1 µM.
The target of assay [6] is MAP kinase-interacting serine/threonine-protein kinase 1 (Homo sapiens) (UniProt Q9BUB5). As to conditions: at 0.1 µM.
Assay [7] shares this target. As to conditions: at 1 µM.
Assay [8] has as its target MAP kinase-interacting serine/threonine-protein kinase 2 (Homo sapiens) (UniProt Q9HBH9). The note with it: at 0.1 µM.
For assay [9] the target is unchanged. As to conditions: at 1 µM.
The target of assay [10] is Serine/threonine-protein kinase MARK2 (Homo sapiens) (UniProt Q7KZI7). The note with it: at 0.1 µM.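 Also: mean percent inhibition of PAR-1Balpha kinase activity, reported from the GSK PKIS screen.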
Chain of Serine/threonine-protein kinase MARK2 (Homo sapiens) (Q7KZI7 whole entry): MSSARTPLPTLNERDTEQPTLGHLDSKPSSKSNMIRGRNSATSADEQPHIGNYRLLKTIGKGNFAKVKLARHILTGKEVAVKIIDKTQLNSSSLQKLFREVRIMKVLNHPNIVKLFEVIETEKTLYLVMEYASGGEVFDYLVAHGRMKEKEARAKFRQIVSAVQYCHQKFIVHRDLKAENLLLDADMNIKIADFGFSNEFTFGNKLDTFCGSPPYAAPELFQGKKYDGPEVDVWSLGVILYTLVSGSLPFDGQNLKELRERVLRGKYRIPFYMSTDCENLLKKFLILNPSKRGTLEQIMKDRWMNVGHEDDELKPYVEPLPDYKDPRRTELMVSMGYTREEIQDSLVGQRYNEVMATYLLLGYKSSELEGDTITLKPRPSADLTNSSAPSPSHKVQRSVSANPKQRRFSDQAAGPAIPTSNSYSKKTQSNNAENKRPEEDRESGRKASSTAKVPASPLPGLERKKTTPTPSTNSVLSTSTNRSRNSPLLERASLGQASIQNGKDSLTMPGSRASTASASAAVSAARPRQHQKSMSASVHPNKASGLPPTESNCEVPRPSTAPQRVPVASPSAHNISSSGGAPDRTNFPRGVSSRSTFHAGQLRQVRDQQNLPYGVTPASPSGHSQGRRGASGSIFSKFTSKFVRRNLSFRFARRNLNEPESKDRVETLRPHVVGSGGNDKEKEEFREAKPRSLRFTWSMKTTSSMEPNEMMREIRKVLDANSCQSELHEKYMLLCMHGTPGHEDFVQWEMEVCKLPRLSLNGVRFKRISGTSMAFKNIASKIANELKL

Chain of MAP/microtubule affinity-regulating kinase 3 (Homo sapiens) (P27448 whole entry, looked up): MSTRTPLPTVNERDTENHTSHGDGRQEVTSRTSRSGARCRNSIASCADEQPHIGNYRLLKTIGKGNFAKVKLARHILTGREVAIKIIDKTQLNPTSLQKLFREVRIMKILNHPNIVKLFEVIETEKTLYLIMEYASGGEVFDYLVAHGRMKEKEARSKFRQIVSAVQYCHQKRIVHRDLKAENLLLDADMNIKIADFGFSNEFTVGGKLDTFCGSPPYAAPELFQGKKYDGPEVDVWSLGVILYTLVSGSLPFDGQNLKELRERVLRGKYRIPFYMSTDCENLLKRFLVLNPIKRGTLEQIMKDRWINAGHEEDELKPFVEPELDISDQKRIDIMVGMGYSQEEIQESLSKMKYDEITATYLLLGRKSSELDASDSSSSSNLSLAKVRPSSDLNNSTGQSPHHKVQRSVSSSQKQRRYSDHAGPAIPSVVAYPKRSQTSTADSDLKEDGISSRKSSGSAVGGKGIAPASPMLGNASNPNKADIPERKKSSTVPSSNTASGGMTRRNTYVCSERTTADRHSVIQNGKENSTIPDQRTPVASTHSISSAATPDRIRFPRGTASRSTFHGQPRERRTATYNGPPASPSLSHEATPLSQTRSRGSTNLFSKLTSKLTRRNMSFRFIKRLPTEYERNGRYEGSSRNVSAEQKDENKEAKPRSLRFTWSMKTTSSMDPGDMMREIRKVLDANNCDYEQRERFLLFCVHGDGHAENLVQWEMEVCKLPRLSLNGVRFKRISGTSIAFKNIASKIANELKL
Chain of MAP kinase-interacting serine/threonine-protein kinase 2 (Homo sapiens) (Q9HBH9 whole entry, looked up): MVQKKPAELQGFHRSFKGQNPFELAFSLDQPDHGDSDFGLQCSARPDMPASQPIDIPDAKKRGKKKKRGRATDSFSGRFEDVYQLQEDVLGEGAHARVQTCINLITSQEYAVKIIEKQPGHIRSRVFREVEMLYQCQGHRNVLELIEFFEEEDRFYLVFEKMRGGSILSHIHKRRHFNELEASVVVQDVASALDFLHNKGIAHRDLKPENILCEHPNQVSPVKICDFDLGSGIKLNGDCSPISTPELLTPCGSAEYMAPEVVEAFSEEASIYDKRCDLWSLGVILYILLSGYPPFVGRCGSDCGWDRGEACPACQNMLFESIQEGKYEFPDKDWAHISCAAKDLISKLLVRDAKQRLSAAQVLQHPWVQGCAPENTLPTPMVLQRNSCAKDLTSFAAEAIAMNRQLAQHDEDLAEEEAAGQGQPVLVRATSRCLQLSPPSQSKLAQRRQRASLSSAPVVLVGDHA
Chain of Maternal embryonic leucine zipper kinase (Homo sapiens) (Q14680 whole entry, looked up): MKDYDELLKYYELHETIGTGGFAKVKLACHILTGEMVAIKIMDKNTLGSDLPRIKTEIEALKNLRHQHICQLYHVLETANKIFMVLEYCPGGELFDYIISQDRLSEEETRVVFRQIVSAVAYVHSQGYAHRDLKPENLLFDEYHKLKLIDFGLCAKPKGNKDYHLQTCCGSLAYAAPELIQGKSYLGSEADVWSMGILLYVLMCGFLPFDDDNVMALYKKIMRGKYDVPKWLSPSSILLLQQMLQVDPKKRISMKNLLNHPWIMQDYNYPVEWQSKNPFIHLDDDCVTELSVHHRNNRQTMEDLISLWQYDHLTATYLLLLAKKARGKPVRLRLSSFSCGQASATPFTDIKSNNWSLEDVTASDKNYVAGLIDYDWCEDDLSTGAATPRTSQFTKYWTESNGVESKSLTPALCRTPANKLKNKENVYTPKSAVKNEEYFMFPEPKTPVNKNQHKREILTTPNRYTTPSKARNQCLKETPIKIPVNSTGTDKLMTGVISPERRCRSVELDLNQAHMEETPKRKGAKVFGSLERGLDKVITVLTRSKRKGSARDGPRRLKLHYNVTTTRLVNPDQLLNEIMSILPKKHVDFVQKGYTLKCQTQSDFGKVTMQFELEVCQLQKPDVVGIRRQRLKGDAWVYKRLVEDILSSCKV
Chain of MAP kinase-interacting serine/threonine-protein kinase 1 (Homo sapiens) (Q9BUB5 whole entry, looked up): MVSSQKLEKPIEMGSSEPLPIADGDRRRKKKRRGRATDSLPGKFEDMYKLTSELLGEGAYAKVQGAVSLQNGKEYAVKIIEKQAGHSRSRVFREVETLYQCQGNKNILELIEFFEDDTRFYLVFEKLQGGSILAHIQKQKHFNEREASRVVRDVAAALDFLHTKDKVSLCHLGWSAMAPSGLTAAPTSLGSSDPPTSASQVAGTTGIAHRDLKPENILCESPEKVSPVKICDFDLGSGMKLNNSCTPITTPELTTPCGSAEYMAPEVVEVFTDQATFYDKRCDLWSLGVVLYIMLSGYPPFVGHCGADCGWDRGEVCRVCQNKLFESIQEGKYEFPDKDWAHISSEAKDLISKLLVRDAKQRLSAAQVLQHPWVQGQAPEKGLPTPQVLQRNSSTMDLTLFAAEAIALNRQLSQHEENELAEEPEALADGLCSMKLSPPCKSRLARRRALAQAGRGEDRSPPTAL

What is called inhibition is the change of the read-out against control, counted positive when it falls. On to `Cc1cc(O)cc(C)c1/C=C/c1cncc(C(=O)N(C)C)c1`, for which the inhibition in assay [1] turned out to be 13.7%; in assay [2], 1.25%; in assay [3] it was 2.49%; in assay [4] it was 3.84%; in [5], 4.23%; in [6] it was 4.18%. Besides, the inhibition in assay [7] is 18%; in assay [8] it was 2.2%; in assay [9] it was 9.99%; in assay [10], -1.4%.
Take `CCOc1nccc2c1nc(-c1nonc1N)n2CC`: the inhibition in assay [1] is 9.66%; in assay [2], 1.03%; in assay [3], 5.45%; in [4] it was 3.16%; in assay [5] it was 5.63%; in assay [6], 3.48%. Further, the inhibition in assay [7] was found to be 9.35%; in [8], 3.06%; in assay [9], 6.16%; in assay [10], 1.34%.
On to `CN(C)CCCn1c(-c2nonc2N)nc2cnccc21`, for which the inhibition in [1] came out at 3.45%; in assay [2] it was 2.41%; in [3], 3.46%; in assay [4], 6.89%; in assay [5], 20.1%; in [6] it was 1.87%. The inhibition was 5.5% in assay [7], 0.54% in [8], -0.09% in assay [9] and 1.6% in [10].
Regarding `COc1cc2ncnc(Nc3ccc4c(cnn4Cc4ccccc4)c3)c2cc1OC`, the inhibition was found to be 2.6% in assay [1]; 1.05% in [2]; 3.55% in [3]; 3.54% in assay [4]; 8.01% in assay [5]; 2.44% in assay [6]. For the same compound, the inhibition in assay [7] was 18%; in assay [8] it was 0.99%; in [9], 17.1%; in assay [10] it was -0.07%.
Take `Nc1nccc(-c2c(-c3ccc(F)cc3)nn3cc(C(F)(F)F)ccc23)n1`: the inhibition in [1] was -0.99%; in assay [2], -0.15%; in assay [3] it was -0.03%; in assay [4], 0.66%; in assay [5], -0.87%; in [6], 1.92%. Further, the inhibition in [7] was 3.98%; in assay [8], 0.49%; in [9], 2.23%; in [10], -2.12%.
As for `OCc1ccc(-c2nc(-c3ccccn3)c(-c3ccc4c(c3)OCO4)[nH]2)cc1`, the inhibition in [1] is 4.42%; in assay [2] it was 1.75%; in assay [3], 2.19%; in assay [4] it was 6.02%; in assay [5], 4.4%; in assay [6] it was 2.65%. The inhibition was found to be 2.54% in assay [7], 0.41% in assay [8], 0.09% in assay [9] and 1.8% in assay [10].
Take `c1ccc(Cc2nc3ccc(Nc4ncnc5ccccc45)cc3[nH]2)cc1`: the inhibition was 3.72% in assay [1]; 0.9% in [2]; 2.17% in assay [3]; 0.16% in [4]; 7.57% in [5]; 2.13% in assay [6]. The inhibition was determined as 5.06% in assay [7], 1.25% in assay [8], 5.19% in assay [9] and 0.28% in [10].
`CC(C)c1ccc(Nc2nccc(-c3cnn4ncccc34)n2)cc1`: the inhibition in assay [1] came to 3.95%; in [2], 0.24%; in assay [3], 2.61%; in [4], 5.96%; in assay [5], 26.3%; in [6], 3.64%. Further, the inhibition is 11.8% in [7], 2.64% in assay [8], 15.2% in [9] and -1.19% in assay [10].
Regarding `CN1CCN(C(=O)c2ccc(NC(=O)Nc3ccc(N(C)c4ccnc(Nc5ccc(CS(C)(=O)=O)cc5)n4)cc3)cc2)CC1`, the inhibition in [1] came to 20.3%; in assay [2], 2.48%; in assay [3], 17.1%; in assay [4] it was 0.8%; in assay [5] it was 13.2%; in assay [6], 2.8%. Moreover, the inhibition in assay [7] was 13.1%; in assay [8], 5.75%; in assay [9], 33.8%; in [10] it was 0.98%.
For the compound `O=C1Nc2ccccc2/C1=C/Nc1ccc2[nH]c(=O)[nH]c2c1`, the inhibition came out at 27.5% in assay [1]; 4.86% in assay [2]; 27.1% in assay [3]; 5.79% in assay [4]; 41.4% in assay [5]; 5.46% in assay [6]. Further, the inhibition in [7] came out at 14%; in assay [8] it was 2.62%; in assay [9], 10.9%; in [10], 3.32%.
For `CCCN1CCCC(c2ccc(Nc3nc(Nc4cc(F)ccc4C(N)=O)c4cc[nH]c4n3)c(OC)c2)C1` (stereo not given), the inhibition in assay [1] stood at 68.3%; in assay [2], 7.3%; in assay [3] it was 40.7%; in [4], 24%; in assay [5], 75.2%; in assay [6] it was 3.82%. Besides, the inhibition in assay [7] came out at 5.92%; in [8] it was 1.87%; in assay [9], 2.51%; in assay [10], 6.68%.
Take `O=C1Nc2ccc(-c3cccnc3)cc2C1=Cc1cc(Br)c(O)c(Br)c1`: the inhibition in [1] came to 6.43%; in assay [2], 1.85%; in [3], 3.53%; in assay [4], 3.77%; in assay [5], 10.4%; in assay [6], 2.71%. Moreover, the inhibition in assay [7] was 12.7%; in [8], 6.02%; in [9] it was 36%; in [10] it was 1.17%.
In the case of `C[C@@H](Oc1cc(-n2cnc3ccc(OC[C@@H](O)CO)cc32)sc1C(N)=O)c1ccccc1Cl`, the inhibition was 5.81% in assay [1]; 1.02% in assay [2]; 5.24% in assay [3]; -2.58% in assay [4]; 3.21% in assay [5]; -0.74% in [6]. For the same compound, the inhibition in assay [7] was 2.69%; in [8], 0.15%; in assay [9], 2.94%; in assay [10], -0.27%.
`COc1cc2ncnc(Nc3ccc(C)c(O)c3)c2cc1OC`: the inhibition in [1] is 6.46%; in [2], 1.47%; in assay [3], 4.13%; in [4] it was 5.67%; in [5] it was 8.15%; in assay [6], 6.8%. Besides, the inhibition was determined as 30.9% in assay [7], 3.13% in [8], 15.8% in assay [9] and 2.85% in [10].
Turning to `Cc1ccc2c(-c3ccnc(Nc4cccc(C(F)(F)F)c4)n3)c(-c3ccccc3)nn2n1`, the inhibition in assay [1] is 3.93%; in assay [2] it was 2.61%; in assay [3], 2.82%; in assay [4] it was 5.84%; in assay [5] it was 10.4%; in assay [6], 3.3%. The inhibition in assay [7] was 4.19%; in assay [8] it was 2.04%; in [9], 3.52%; in [10], 1.89%.
In the case of `NC(=O)c1sc(-n2cnc3ccccc32)cc1OCc1ccccc1Br`, the inhibition came out at 5.83% in assay [1]; 1.43% in assay [2]; 5.23% in assay [3]; 4.71% in assay [4]; 10.1% in [5]; 2.14% in assay [6]. The inhibition in assay [7] worked out at 11.7%; in assay [8], 0.25%; in assay [9], 4.3%; in assay [10], 1.95%.
